# Results taken from PubChem BioAssay (EPA / NIEHS).
# Inconclusive results are not listed. Calls of active or inactive are those of the source. Rule for the calls, unless noted: active = hit-call score of the fitted dose curve at least 0.9, where 1 is the maximum; inconclusive = response in the unintended direction; inactive = score below 0.9.
# Tests used:
# [1] = Tanguay_ZF_120hpf_ActivityScore_legacy: (Legacy) Oregon State University Tanguay Lab 120 Hour Post-fertilization zebrafish Assay Score for Activity (AID 2283742);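 for AC50: dechorionated Tropical 5D wild-type zebrafish embryos held singly per well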
# In short: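 Dechorionated 5D embryos, one per well, static exposure 6–120 hpf, 28C, sealed and dark; final DMSO 0.64% (vol/vol). Brightfield binary scoring of mortality plus 18 endpoints; gain-of-signal fit versus DMSO baseline.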
# [2] = ACEA_AR_agonist_AUC_viability: ACEA Biosciences xCELLigence Real-Time Cell Analysis on Androgen Receptor Agonism for Viability (AID 2283775);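 for AC50: viability read 80 hours after compound addition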
# In short: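 22Rv1 cells; impedance growth kinetics; 8-pt 1:4 dilutions from 100 uM top final, ≤0.5% DMSO; n = 2; 80 h read; AUC viability, loss-of-signal vs DMSO.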
# [3] = STM_H9_OrnCyssISnorm_ratio: Stemina devTOX quickPredict H9 human embryonic stem cell (hESC)-based Assay for Ornithine (ORN):Cystine (CYSS) Ratio (AID 2283714)
# In short: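 UPLC-HRMS of spent media: ORN/CYSS ratio of internal-standard-normalized percentages, DMSO (0.1%) baseline. Pluripotent H9 hESCs, 72h exposure, daily re-dosing with fresh media; last 24h media collected.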
# [4] = ArunA_CellTiter_hNC: Viability Assessment in the ArunA Biomedical's Oris Neural Crest (hNC) Cell Migration Assay (AID 2283752)
# In short: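 After a 72 h chemical exposure, viability of hNC cells is read with CellTiter Aqueous One and fitted as signal loss relative to DMSO. Cells were seeded at 60,000/well on Matrigel and cultured 16 h at 37 C beforehand.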
# [5] = ArunA_Migration_hNC: ArunA Biomedical's Oris Neural Crest (hNC) Cell Migration Assay (AID 2283755)
# In short: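 Calcein-AM fluorescence (ex494 nm/em 517 nm) in the stopper-defined detection zone quantifies migration of hNC cells after 72 h chemical exposure; 60,000 cells/well plated on Matrigel with LIF and bFGF, 16 h pre-incubation. DMSO baseline.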
# [6] = ArunA_NOG_NucleusCount: ArunA Biomedical's Neurite Outgrowth (NOG) Assay for Nucleus Count (AID 2283756)
# In short: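 Viable neuron count, from Hoechst nuclei passing size and intensity gates, imaged at 20x on differentiated H9-derived human neurons. Exposure lasted 48 h from seeding; activity was scored relative to DMSO.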
# [7] = ArunA_NOG_NeuriteLength: ArunA Biomedical's Neurite Outgrowth (NOG) Assay for Neurite Length (AID 2283757)
# In short: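 Total neurite length per neuron, from traced βIII-tubulin-labelled processes longer than 10 um on viable Hoechst-gated cells, was scored as decrease from DMSO. Cells were hESC (H9)-derived neurons given 48 h chemical exposure immediately after seeding.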
# [8] = ArunA_NOG_NeuritesPerNeuron: ArunA Biomedical's Neurite Outgrowth (NOG) Assay for Neurites Per Neuron (AID 2283758)
# In short: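 Differentiated human H9-derived neurons exposed to chemicals for 48 h from seeding, then stained with Hoechst and βIII-tubulin/DyLight 488. Automated imaging counted neurites (processes >10 um) per valid neuron; loss of signal versus DMSO scored.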
# [9] = ACEA_AR_antagonist_AUC_viability: ACEA Biosciences xCELLigence Real-Time Cell Analysis on Androgen Receptor Antagonism for Viability (AID 2283776);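 note: 22Rv1 human prostate cancer cells growing on impedance electrode plates; area under impedance growth curve at 80 h after dosing as viability; hits lower the growth signal relative to DMSO meaning cytotoxicity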
# In short: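 Viability endpoint from label-free cell-index monitoring: 22Rv1 cultures treated with an eight-point 1:4 dilution series starting at 100 uM final, AUC at 80 h fitted against DMSO.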
# [10] = CEETOX_H295R_MTT_cell_viability: Viability Assessment in the CeeTox HT-H295R MTT Assay (AID 2283718; active = hit-call score of the fitted dose curve at least 0.9, where 1 is the maximum; inactive = score below 0.9;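 for AC50: curve fitted both ways so AC50 may mark viability loss or gain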)
# In short: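 Human H295R adrenal cells, prestimulated 48 h with 10 uM forskolin, were exposed 48 h to chemicals in 0.1% DMSO. Viability was measured in the same wells by MTT (0.5 mg/ml, 4 h, 37 C), absorbance 570/650 nm, as percent of controls.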
# [11] = ArunA_Migration_hNP: ArunA Biomedical's Oris Neuroprogenitor (hNP) Cell Migration Assay (AID 2283754)
# In short: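 Readout is calcein-AM fluorescence (ex494/em517) of cells migrating into the detection zone, relative to DMSO. hNP1 cells (H9-derived) grown on Matrigel behind stoppers 16 h, then stoppers pulled and chemical applied 72 h; cytochalasin D as control.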
# [12] = tested on: zebrafish Androgen Receptor (AR), gene 100005148; assay: ATG_zfAR_XSP1: Attagene TRANS-FACTORIAL Multi-Species (XSP1) HepG2 Assay for zebrafish Androgen Receptor (AR) (AID 2283771)
# In short: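 Gain-of-signal versus DMSO was measured as reporter transcripts quantified by RT-PCR, fluorescent labelling and capillary electrophoresis after 24 h chemical exposure. The cells were HepG2 expressing a chimeric zebrafish AR-GAL4, co-stimulated with 3 nM 6-alpha-fluorotestosterone.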
# [13] = target: zebrafish Estrogen Receptor (ESR1), esr1 (gene 259252) (UniProt P57717); assay: ATG_zfER1_XSP1: Attagene TRANS-FACTORIAL Multi-Species (XSP1) HepG2 Assay for zebrafish Estrogen Receptor (ESR1) (AID 2283772)
# In short: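 HepG2 cells transiently transfected with a GAL4-UAS reporter and chimeric zebrafish ER-Gal4, dosed 24 h with 3 nM 6-alpha-fluorotestosterone present. Reporter mRNA measured by RT-PCR and capillary electrophoresis; gain of signal versus DMSO.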
# [14] = tested on: zebrafish Estrogen Receptor (ESR2B), gene 317733; assay: ATG_zfER2b_XSP1: Attagene TRANS-FACTORIAL Multi-Species (XSP1) HepG2 Assay for zebrafish Estrogen Receptor (ESR2B) (AID 2283773)
# In short: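 Multiplexed TRANS format in transfected HepG2 liver cells, chimeric NR-Gal4 from zebrafish ESR2B. 24 h dosing; medium contains 3 nM 6-alpha-fluorotestosterone. mRNA induction by RT-PCR/CE, positive direction vs DMSO.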
# [15] = tested on: frog Estrogen Receptor (ESR2), gene 100174814; assay: ATG_frER2_XSP1: Attagene TRANS-FACTORIAL Multi-Species (XSP1) HepG2 Assay for frog Estrogen Receptor (ESR2) (AID 2283774)
# In short: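 HepG2, transient MRTU transfection (GAL4-UAS reporters, exogenous NR-Gal4 chimeras); 24 h compound exposure; 3 nM 6α-fluorotestosterone co-added; total RNA → RT-PCR → 6-FAM primer extension → HpaI → CE. Positive direction vs DMSO.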
# [16] = tested on: frog Estrogen Receptor (ESR1), gene 398734; assay: ATG_frER1_XSP1: Attagene TRANS-FACTORIAL Multi-Species (XSP1) HepG2 Assay for frog Estrogen Receptor (ESR1) (AID 2283777)
# In short: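 Transient MRTU transfection, HepG2 (human liver); 24 h dosing, 3 nM 6α-fluorotestosterone co-added; RNA → RT-PCR → 6-FAM labeling → CE; upward activity vs DMSO.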
# [17] = tested on: zebrafish Estrogen Receptor (ESR2A), gene 317734; assay: ATG_zfER2a_XSP1: Attagene TRANS-FACTORIAL Multi-Species (XSP1) HepG2 Assay for zebrafish Estrogen Receptor (ESR2A) (AID 2283778)
# In short: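 Transient transfection of HepG2 (human liver) with MRTU constructs; chemical dosing for 24 h; medium contained 3 nM 6-alpha-fluorotestosterone to partly stimulate AR. RT-PCR/CE fluorescence of reporter transcripts; positive direction vs DMSO.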
# [18] = target: chicken Estrogen Receptor (ESR1), ESR1 (gene 396099) (UniProt P06212); assay: ATG_chERa_XSP1: Attagene TRANS-FACTORIAL Multi-Species (XSP1) HepG2 Assay for chicken Estrogen Receptor (ESR1) (AID 2283779)
# In short: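 Read-out: fluorescent reporter mRNA fragments resolved by capillary electrophoresis after RT-PCR and HpaI digestion. Transfected HepG2 cells carried chimeric NR-Gal4 constructs, were dosed 24 h with 3 nM 6-alpha-fluorotestosterone added, and activity was fitted upward relative to DMSO.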
# Chain of zebrafish Estrogen Receptor (ESR1), esr1 (gene 259252) (P57717 whole entry, looked up, the tested form may be a part): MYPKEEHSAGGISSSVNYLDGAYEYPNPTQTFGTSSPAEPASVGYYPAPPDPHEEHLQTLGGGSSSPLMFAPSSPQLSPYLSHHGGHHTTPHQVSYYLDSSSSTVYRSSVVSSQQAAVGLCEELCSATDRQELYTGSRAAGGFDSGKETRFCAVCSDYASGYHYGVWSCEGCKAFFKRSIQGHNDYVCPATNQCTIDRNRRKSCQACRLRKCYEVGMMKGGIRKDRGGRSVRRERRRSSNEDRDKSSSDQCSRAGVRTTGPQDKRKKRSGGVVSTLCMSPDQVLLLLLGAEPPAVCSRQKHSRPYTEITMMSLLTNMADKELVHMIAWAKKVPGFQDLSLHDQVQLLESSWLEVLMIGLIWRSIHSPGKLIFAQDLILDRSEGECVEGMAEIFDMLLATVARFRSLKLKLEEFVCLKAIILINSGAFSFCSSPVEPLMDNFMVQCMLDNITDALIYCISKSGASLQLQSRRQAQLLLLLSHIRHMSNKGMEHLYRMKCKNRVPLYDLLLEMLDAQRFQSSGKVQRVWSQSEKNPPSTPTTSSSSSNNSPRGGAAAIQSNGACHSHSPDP
# Chain of chicken Estrogen Receptor (ESR1), ESR1 (gene 396099) (P06212 whole entry, looked up, the tested form may be a part): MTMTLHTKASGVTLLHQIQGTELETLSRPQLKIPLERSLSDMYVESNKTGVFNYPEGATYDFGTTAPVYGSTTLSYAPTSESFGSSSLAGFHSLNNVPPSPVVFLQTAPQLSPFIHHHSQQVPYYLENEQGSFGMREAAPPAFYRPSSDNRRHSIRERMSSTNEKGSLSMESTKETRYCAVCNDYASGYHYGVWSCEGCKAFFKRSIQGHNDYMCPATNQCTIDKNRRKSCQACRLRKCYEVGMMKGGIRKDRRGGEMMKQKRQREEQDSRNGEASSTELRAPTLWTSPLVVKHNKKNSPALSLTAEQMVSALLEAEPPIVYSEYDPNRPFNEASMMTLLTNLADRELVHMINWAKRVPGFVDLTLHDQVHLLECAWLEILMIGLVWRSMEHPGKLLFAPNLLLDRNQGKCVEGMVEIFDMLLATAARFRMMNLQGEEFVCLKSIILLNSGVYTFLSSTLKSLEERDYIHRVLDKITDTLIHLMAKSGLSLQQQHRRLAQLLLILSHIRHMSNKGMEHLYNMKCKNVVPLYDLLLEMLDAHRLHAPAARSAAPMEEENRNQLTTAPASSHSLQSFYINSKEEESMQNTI
structure (smiles),measurement,setting,value
OCCC(F)(F)C(F)(F)C(F)(F)C(F)(F)C(F)(F)C(F)(F)F,outcome,[1],inactive
same,outcome,[2],inactive
O=C(O)Cc1cc(I)c(Oc2cc(I)c(O)c(I)c2)c(I)c1,outcome,[3],inactive
same,AC50,[1],3.08 µM (active)
same,outcome,[4],inactive
same,outcome,[5],inactive
same,outcome,[6],inactive
same,outcome,[7],inactive
same,outcome,[8],inactive
same,AC50,[2],51.7 µM (active)
same,AC50,[9],46.6 µM (active)
c1ccc2c(c1)Cc1ccccc1-2,outcome,[10],inactive
same,outcome,[1],inactive
same,outcome,[2],inactive
same,outcome,[9],inactive
c1ccc2cc3c(ccc4ccccc43)cc2c1,outcome,[10],inactive
same,outcome,[1],inactive
O=c1c(-c2ccc(O)cc2)coc2cc(O)ccc12,outcome,[10],inactive
same,outcome,[1],inactive
same,outcome,[2],inactive
same,outcome,[9],inactive
NC(=O)N(O)[C@@H]1C=C[C@H](Oc2cccc(Oc3ccc(F)cc3)c2)C1,outcome,[10],inactive
same,outcome,[1],inactive
same,AC50,[2],40.8 µM (active)
same,AC50,[9],25 µM (active)
CCN(CC)CCNc1ccc(CNC=O)c2sc3ccc(OC)cc3c(=O)c12,AC50,[3],5.78 µM (active)
same,outcome,[1],inactive
same,AC50,[2],7.1 µM (active)
same,AC50,[9],5.35 µM (active)
CCCCCCCCCCCCc1ccccc1S(=O)(=O)O,outcome,[1],inactive
same,outcome,[4],inactive
same,outcome,[11],inactive
same,outcome,[5],inactive
same,outcome,[6],inactive
same,outcome,[2],inactive
same,outcome,[9],inactive
CCCOC(=O)c1ccc(O)cc1,outcome,[10],inactive
same,AC50,[1],43.3 µM (active)
same,outcome,[2],inactive
same,outcome,[9],inactive
CCc1nn(C2CCCCC2)c2cc(C3(C#N)CCC(C(=O)O)CC3)ccc12 (stereo unspecified),outcome,[10],inactive
same,AC50,[1],0.421 µM (active)
same,outcome,[9],inactive
CCC(C)(C)C1CCC(O)CC1 (stereo unspecified),outcome,[1],inactive
same,outcome,[12],inactive
same,outcome,[13],inactive
same,AC50,[14],10 µM (active)
same,outcome,[15],inactive
same,outcome,[2],inactive
same,outcome,[9],inactive
same,outcome,[16],inactive
same,outcome,[17],inactive
same,outcome,[18],inactive
Oc1cccc(O)c1,AC50,[10],1.35 µM (active)
same,outcome,[1],inactive
same,outcome,[9],inactive
